Measurements as given in PubChem BioAssay AID720517 (National Center for Advancing Translational Sciences (NCATS), 2013).
Results filed as inconclusive are left out. Where a call stands in place of a potency, no number is given. Calls of active or inactive are those of the source. Calls come from the whole dose curve; as a rule, active = well fitted activation curve with a large enough effect; inconclusive = small, poorly fitted or top-dose-only effect; inactive = flat fitted curve, though single readings scatter.

Test: qHTS for Inhibitors of Cell Surface uPA Generation: FP59 Counterscreen for Cherry-picked Compounds
Settings: FP59 anthrax toxin cytotoxicity counterscreen, cells; series mostly up to 115 µM

Structure (SMILES) | Potency
CSc1nc(-c2ccccc2)nc(C(Cl)Cl)n1 | inactive
O=C(CSc1ccc(Cl)cc1)N1CCCC1 | inactive
CCc1cc(CC)c(/C=N/NC(N)=O)c(CC)c1 | inactive
O=C(O)C(Nc1nc(C(F)(F)F)nc2ccccc12)c1ccccc1 (stereo not given) | inactive
CC1CN(C(=O)CCC(=O)NCc2ccccc2)c2ccccc2S1 (stereo not given) | inactive
Cc1ccc2cccc(OCCCOc3ccccc3CO)c2n1 | inactive
Cc1cc(C)n(-c2cc(C(=O)O)cc(C(=O)O)c2)n1 | inactive
O=C(O)CC1(CC(=O)NCc2ccc(Cl)cc2)CCCCC1 | inactive
Cc1cccc(NC(=O)c2cc3c(=O)n4ccccc4nc3s2)c1 | inactive
CCOC(=O)Cn1c(=O)cc(C)c2cccc(C)c21 | inactive
CCCCN(C(=O)c1cnccn1)c1c(N)n(CCC)c(=O)[nH]c1=O | inactive
CCc1nccn1CCC(=O)N1CCc2c([nH]c3ccccc23)C1CC(C)C (stereo not given) | inactive
CCOC(=O)N1CCN(C(=O)c2ccc3c(c2)sc2nc(-c4ccc(OC)cc4)cn23)CC1 | inactive
Cc1ccc(-n2nc3c(c2NC(=O)c2ccc4c(c2)OCO4)CS(=O)C3)c(C)c1 (stereo not given) | inactive
CS(=O)(=O)N1CCC(C(=O)Nc2ccccc2)CC1 | inactive
CCCn1nnc(NC(=S)NC(=O)c2ccccc2OC)n1 | inactive
COc1ccc(NS(=O)(=O)c2cc3c(cc2C)NC(=O)CO3)c(OC)c1 | inactive
O=C(COc1ncnc2sccc12)Nc1cccc(S(=O)(=O)N2CCCC2)c1 | inactive
COc1ccc(-c2cc3nc(C)cc(-c4ccc(OC)cc4)n3n2)cc1 | inactive
C=CCN1C=C2C(=O)C(C)(OC(=O)c3cnc4ccccc4n3)C(=O)C=C2C=C1/C=C/COC (stereo not given) | inactive

Structure (SMILES) | Potency
NC(=O)c1ccccc1NC(=O)CC12CC3CC(CC(C3)C1)C2 | inactive
COc1ccc(-n2ncc3c(=O)n(CC(=O)NC(C)C)cnc32)cc1 | inactive
O=C(c1cc([N+](=O)[O-])cc([N+](=O)[O-])c1)N(c1ccccn1)c1ccccn1 | inactive
CC(C)(C)n1ncc2c(=O)n(Cc3ccc(Cl)cc3)cnc21 | inactive
O=C(O)c1ccccc1/C=N/NC(=S)NC1CCCCC1 | inactive
Cc1ccc(S(=O)(=O)NCC(=O)OC(C)C(=O)NCc2ccc3c(c2)OCO3)cc1 (stereo not given) | inactive
Cc1c([N+](=O)[O-])c2ccc(O)cc2n1-c1ccccc1 | inactive
CN(/N=C/c1cc(Cl)cc(Cl)c1O)C(=S)NC(C)(C)C | inactive
Cc1noc(C)c1COc1ccc(C(=O)N2CCN(S(=O)(=O)c3ccc(Cl)cc3)CC2)cc1 | inactive
COC(=O)c1ccccc1NC(=O)Nc1nnc(N2CCCCC2C)s1 (stereo not given) | inactive
CC1CS(=O)(=O)CCN1N=Cc1ccc([N+](=O)[O-])o1 (stereo not given) | inactive
CC(C)c1ccc(NC(=O)COc2ccc(S(=O)(=O)N3CCOCC3)cc2)cc1 | inactive
COc1ccc(Cc2nnc(Nc3ccc(C)cc3)o2)cc1OC | inactive
O=C(CSC1=NS(=O)(=O)c2ccccc2N1)Nc1nccs1 | inactive
COc1ccc(OC)c(NC(=O)C2CC2c2ccccc2)c1 (stereo not given) | inactive
Cc1cc(N2C(=O)C(O)=C(C(=O)c3ccco3)C2c2ccc(Cl)cc2)no1 (stereo not given) | inactive
CC1=NN(C(N)=S)C(=O)C1N=Nc1ccccc1C(=O)O (stereo not given) | inactive
O=C(NC[C@H]1CCCO1)c1cccc2c1C(=O)c1ccc(-c3ccc(F)cc3OCc3ccccc3)cc1S2(=O)=O | inactive
COc1ccc([C@@H]2[C@@H]3C(=O)N(C(C)(C)C)C(=O)[C@@H]3[C@]3(C)C(=O)N(c4cccc(Cl)c4)C(=O)N23)cc1 | inactive
Fc1ccc(NC(=S)N2CCCC(c3ccccc3)=N2)cc1 | inactive
